Values joined by “and” are separate entries in the source; they are usually repeats but may differ in a detail not shown here. Equal values may be shown once. The panel holds about 83,000 compounds, 20% with a hit somewhere; the sample as a whole holds those more often.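 Note: values are percent growth. 100 is the growth of untreated cells, values between 100 and 0 indicate rising inhibition; between -100 and 0 indicates cell death.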 Values without a mark were called inactive. Active and inactive are the calls of the source. The calls were made as follows: active = growth percent below 10; inactive = the rest.
What follows are compounds tested on MDA-MB-468 breast (assay: NCI-60 one-dose screen, 48 h (100 = growth as untreated, 0 = no growth, -100 = all killed)). Details: 10 µM unless noted.

Row | Compound | growth
1 | O=C(Nc1ccc(F)cc1)ON=C1CCCCC1 | 105% [100 µM]
2 | CCN1C(=O)N(c2ccccc2)C2Nn3c(s/c(=C4\C(=O)N(C(C)C)c5ccccc54)c3=O)=NC21 (stereo not given) | 108%
3 | CC1=CC(c2ccco2)=C2C(N)=NNC2N1 (stereo not given) | 104%
4 | O=C(CSc1nc2ccccc2[nH]1)c1ccc(N2CCOCC2)cc1 | 87.6%
5 | COC(=O)c1c2c(c(C)[n+]([O-])c1C)C(=O)C=C(NCc1ccc(Br)cc1)C2=O | -60.1% (active)
6 | Cc1ccc(/C=C2\COc3ccc(O)cc3C2=O)cc1 | 91.4%
7 | Cc1ccn2c3c(c(C(=O)O)c2c1)C(=O)c1ccccc1C3=O | 84.7%
8 | COc1ccc(-c2cc(-c3ccc(Cl)cc3)c(C#N)c(=O)n2CCCCCC(=O)Nc2ccccc2N)cc1 | 53.1%
9 | O=C1/C(=C\c2ccc(F)cc2)CN(C(=O)c2ccccc2)C/C1=C\c1ccc(F)cc1 | 5.47% (active)
10 | c1ccc2sc(SSN3CC4CCC(CC4)C3)nc2c1 | 122%
11 | CCCCCCCCCCCCCCCCNc1ccccc1 | 108%
12 | O=C(Oc1ccc([N+](=O)[O-])cc1)c1ccc(CBr)cc1 | 84.9%
13 | CC(=O)O.[In] | 101%
14 | CCNC1(NC#N)CCCCC1 | 101%
15 | C[C@@H]1C(=O)N(C[C@H](Cc2ccccc2)N(Cc2ccccc2)Cc2ccccc2)[C@]1(Cc1ccccc1)C(=O)OC(C)(C)C | 10.7%
16 | S=C(S)NCCc1c[nH]c2ccccc12 | 98.6%
17 | OCc1cccnc1 | 102%
18 | CN(C)CCNc1cccc2sc3ccc(O)cc3c(=O)c12 | 28.1%
19 | CCOC(=O)/C(F)=C/C1CC1CCc1cccc(C(F)(F)F)c1 (stereo not given) | 109%
20 | CN(C)c1ccc(/C=C\C2=[N+](C)c3ccccc3C2(C)C)cc1 | 11%

Row | Compound | growth
21 | O=C(N/N=C1\c2ccccc2-c2cccc(C(=O)O)c21)c1ccc(O)cc1 | 90.8%
22 | C=C1CCC2C3(C)COC(c4ccc(N(C)C)cc4)OC3CCC2(C)C1C/C=C1/C(=O)OCC1O (stereo not given) | 22.2%
23 | Clc1ccc2[nH]cc(-c3cncn3CCc3ccccc3)c2c1 | 7.96% (active)
24 | CCOC(=O)C(Cc1ccccc1)(C(=O)OCC)C(Br)C(=O)c1ccccc1 (stereo not given) | -9.41% (active)
25 | O=c1c2cc(F)ccc2sc2c(NCCCNCCO)nc3ccccc3c12 | -72.8% (active)
26 | COc1ccc(/C=C/C(=O)C(=O)/C=C/c2ccc(OC)c(OC)c2)cc1OC | 20.1%
27 | CCCCCCCC(=O)SCC/C=C/[C@@H]1CC(=O)NCc2cccc(n2)C2=N[C@@](C)(CS2)C(=O)N[C@@H](C(C)C)C(=O)O1 | 12.4%
28 | O=C1OC(c2ccc(F)cc2)CC1CN1CCOCC1 (stereo not given) | 95.8%
29 | Cn1c(=O)c2c(ncn2CCC(=O)Nc2ccc(F)cc2)n(C)c1=O | 106%
30 | CCCN(CCC)CCC(O)c1cc2c(c3ccccc13)CCCC2 (stereo not given) | 72.2%
31 | CCOC(OCC)C(=O)c1ccccc1 | 102%
32 | COc1cc(CNC(=O)/C=C/c2ccccc2)ccc1OCC(=O)NO | 92.5%
33 | COc1ccc(C2C=C(c3ccc(Cl)c(Cl)c3)N=C3SC(C)=CN32)cc1OC (stereo not given) | 53.1%
34 | COc1ccc(NC(=O)c2sc3nc(C)c(C(O)c4ccc(OC)cc4)cc3c2N)cc1 (stereo not given) | 24.8%
35 | Cc1ccc(NC(=S)NNC(=S)Nc2ccc(C)cc2)cc1 | 99.3% and 34%
36 | CCCCNC(=O)Oc1ccc(/C(=C(\C)c2ccc(OC)cc2)c2ccc(OCCN3CCCCC3)cc2)cc1 | 64.4%
37 | N[C@@H](CC/[N+]([O-])=N/O)C(=O)O | 97.4%
38 | O=C(c1cnn2c1NC(c1ccc(F)cc1)C2)N1CCCCC1 (stereo not given) | 107%
39 | CN(C)C(=O)c1cc(-c2ccc3ncnc(NCc4ccccc4)c3c2)cnc1N | 71.9%
40 | Fc1ccc(Nc2ccnc(N3CCN(c4ccnc5cc(Cl)ccc45)CC3)n2)cc1 | 15.9%
